Results on 39 compounds are retold here after PubChem BioAssay AID651650 (Sanford-Burnham Center for Chemical Genomics, 2012).

Sequence of Neuropilin-1 (Homo sapiens) (O14786 whole entry, looked up): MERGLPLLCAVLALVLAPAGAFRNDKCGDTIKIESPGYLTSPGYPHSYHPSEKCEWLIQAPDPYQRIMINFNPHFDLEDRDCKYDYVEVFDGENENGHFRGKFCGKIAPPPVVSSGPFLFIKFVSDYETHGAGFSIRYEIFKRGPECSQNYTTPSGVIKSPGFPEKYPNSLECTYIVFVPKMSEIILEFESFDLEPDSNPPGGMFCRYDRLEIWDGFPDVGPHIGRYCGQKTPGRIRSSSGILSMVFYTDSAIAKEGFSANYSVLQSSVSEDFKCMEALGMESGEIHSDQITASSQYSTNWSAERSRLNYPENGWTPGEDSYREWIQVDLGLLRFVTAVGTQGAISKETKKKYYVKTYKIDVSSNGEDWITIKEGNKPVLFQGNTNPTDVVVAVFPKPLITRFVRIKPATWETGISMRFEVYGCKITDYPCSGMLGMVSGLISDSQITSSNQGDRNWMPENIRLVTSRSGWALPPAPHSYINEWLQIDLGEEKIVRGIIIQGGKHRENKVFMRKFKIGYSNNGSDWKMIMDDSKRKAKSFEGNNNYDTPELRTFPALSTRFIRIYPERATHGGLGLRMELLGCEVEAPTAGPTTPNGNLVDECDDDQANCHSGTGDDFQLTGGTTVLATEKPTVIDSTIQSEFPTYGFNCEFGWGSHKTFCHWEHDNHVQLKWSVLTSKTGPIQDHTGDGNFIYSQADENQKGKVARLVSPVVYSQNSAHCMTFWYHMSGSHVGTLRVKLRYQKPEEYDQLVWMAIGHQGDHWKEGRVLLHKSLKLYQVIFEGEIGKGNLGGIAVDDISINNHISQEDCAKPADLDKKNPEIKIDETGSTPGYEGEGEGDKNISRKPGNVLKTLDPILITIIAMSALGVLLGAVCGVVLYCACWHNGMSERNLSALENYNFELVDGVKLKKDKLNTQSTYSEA

This test has as its target Neuropilin-1 (Homo sapiens) (UniProt O14786). Briefly: NRP-1 b1b2 CendR peptide binding inhibitors, dose response, biochemical, FP and AlphaScreen panel (AID 651650). The settings on record: NRP-1 b1b2 / RPARPAR peptide binding, FP or AlphaScreen; run 1, at 100 µM (top of the series).
What is called inhibition is the relative decrease from the control value, in per cent. With `Cc1ccc(NC(=O)c2ccc3c(c2)OCCO3)cc1S(=O)(=O)Nc1cccc(Cl)c1`, the inhibition turned out to be 4.91%. With `C[C@@H]1CC=C[C@H]2[C@H]1C(=O)N(Cc1ccccc1)[C@H]2c1ccc(/C=C/c2ccccc2)cc1F`, the inhibition is 48.3%.

Turning to `CC(Nc1ccc2ccccc2c1)C(=O)N/N=C/c1ccncc1` (centres undefined), the inhibition is 45.8%. As for `OCCCc1n[nH]c(=S)n1-c1ccccc1`, the inhibition was 31.2%. For the compound `Cn1c(=O)c2c(nc(OCc3cccnc3)n2Cc2ccccc2)n(C)c1=O`, the inhibition amounted to 66.1%. Take `O=C(c1ccco1)N1CCN(C(=O)c2ccccc2OC(=O)C23CC4CC(CC(C4)C2)C3)CC1`: the inhibition stood at 74.6%. With `CN(C(=O)COC(=O)c1nc(-c2ccccc2)n(-c2ccccc2)n1)C1CCS(=O)(=O)C1` (centres undefined), the inhibition was -0.283%.

In the case of `CCOC(=O)[C@]12CCCC=C1N(CCC1=CCCCC1)C(=O)[C@H](CC(=O)NCC13CC4CC(CC(C4)C1)C3)C2`, the inhibition is 20.7%. With `O=S1(=O)CCOC[C@H](Cc2ccccc2)N1Cc1ccccc1F`, the inhibition is 46.5%. `COc1cc(C(=O)OCC(=O)Nc2c(F)c(F)c(F)c(F)c2F)cc(OC)c1OC`: the inhibition was found to be 17.8%. Next, `CC(=O)C(C(c1ccccc1)N1CCCc2ccccc21)N1CCOCC1` (centres undefined): 54%; `CC(C)(C)C(=O)c1cnc(Nc2ccccc2)s1`: -10.5%. For `CCC(=O)Nc1nc2nc(-c3ccccc3)cc(-c3ccccc3)n2n1`, the inhibition was found to be 37.2%. For `FC(F)(F)c1cc(C(F)(F)F)c2ccc(Oc3ccccc3)nc2n1`, the inhibition stood at 22.5%.

Turning to `O=Cc1ccc(-c2ccccc2C(=O)O)o1`, the inhibition is 51.8%. Turning to `COCc1cccc(-c2csc(C(C)(O)c3ccccc3)n2)c1` (centres undefined), the inhibition is 25.6%. For the compound `NS(=O)(=O)c1cccnc1Nc1cccc(Cl)c1Cl`, the inhibition turned out to be 14.4%. Take `CC(C(=O)N1CCN(c2ccc(Cl)cc2)CC1)c1ncc(C(F)(F)F)cc1Cl` (centres undefined): the inhibition is -2.5%. Regarding `COc1ccc(/C=N/NC(=O)c2nn(-c3ccc(Cl)cc3)c(=O)c3c(N)scc23)cc1`, the inhibition came to 17.8%. As for `CN(C)CCn1c(=O)n(-c2ccc(F)cc2)c(=O)c2c3c(sc21)CCCCC3`, the inhibition was 77.8%. `O=C(/C=C/c1ccco1)N/C(=C\c1ccccc1)C(=O)NCCc1nc2ccccc2[nH]1`: the inhibition was found to be 11.8%. In the case of `COc1ccc2c(c1)N(C)/C(=C1/SC(=NCc3ccccc3)N(c3ccccc3)C1=O)S2`, the inhibition was determined as 36.5%.

On to `O=C(CSc1nnc(CNC(=O)C23CC4CC(CC(C4)C2)C3)n1-c1ccccc1)Nc1ccc(F)cc1`, for which the inhibition worked out at 4.39%.

As to `CC1(c2ccccc2)CC(C)(C)n2c(O)c(C3=NC(=S)NC3=O)c3cccc1c32` (centres undefined), the inhibition was 12.3%.

As for `COc1ccc(CCNC(=O)c2c(O)c3cccc4c3n(c2=O)CC4)cc1OC`, the inhibition is 37.4%. As to `O=C(CN1C2=NCCN2c2ccccc21)c1ccco1`, the inhibition stood at 0.0631%. In the case of `COc1ccc(NC(=O)C(C)Sc2ccccc2)cc1` (centres undefined) it was 13.5%.

For the compound `CCOc1ccccc1N1CCN(C(=O)c2ccncc2)CC1`, the inhibition was -22.8%. On to `CCOc1ccc(C2CC(c3ccc(CC)cc3)n3nc(N)nc3N2)cc1` (centres undefined), for which the inhibition stood at 4.44%. For `Cc1csc(NC(C)c2nc3cc(C(F)(F)F)ccc3n2CCOCCO)n1` (centres undefined), the inhibition was determined as 20%.

Consider `CC(=O)c1cccc(S(=O)(=O)N2CCC(C(=O)O)(c3ccccc3)CC2)c1`, for which the inhibition was 49.1%. With `CC(=O)Nc1cc(F)c2c(c1F)Cc1cc(F)ccc1-2`, the inhibition was 64%. Take `NC(=O)c1c(NC(=O)C(=O)N2CCOCC2)sc2c1CCCC2`: the inhibition amounted to 16.2%. Regarding `CCOc1ccc(S(=O)(=O)NNC(=O)c2cc3ccccc3o2)cc1`, the inhibition came to 1.91%. As for `CCC(=O)Nc1cc2c3c(c1)CCC(=O)N3CCC2`, the inhibition came out at 101%.

Regarding `Cc1ccnc(N2CCC(C(=O)Nc3ccc4c(c3)OCCO4)CC2)n1`, the inhibition was determined as 41.7%.

On to `COC(=O)C1=C(C)NC(C)=C(C(=O)OC)C1C(=O)OC(C)C(=O)c1ccccc1` (centres undefined), for which the inhibition came to 12.9%. `Cc1nnc(NC(=O)c2ccccc2C(=O)O)s1`: the inhibition turned out to be 99.7%.

In the case of `Cc1occc1C(=O)N1N=C(C2CC2)CC1(O)C(F)(F)F` (centres undefined), the inhibition is 35.3%.
